# In publication PMC13541613, “GHT-SELEX demonstrates unexpectedly high intrinsic sequence specificity and complex DNA binding of many human transcription factors”:
# Legend:
# Test in all cases: HT-SELEX; 20 mM HEPES pH 7, 140 mM KCl, 5 mM NaCl, 1 mM K2HPO4, 2 mM MgSO4, 100 uM EGTA, ZnSO4, 0.1% Tween20; room temperature, 1 h; high values mean tight binding
# Details in all cases: protein: ivt; tags: eGFP (N-terminal); dsDNA, one strand shown
# ZNF721 full-length = ZNF721 full-length (Homo sapiens, UniProt Q8TF20-2 1-923)
# ZNF721 full-length, sequence (Q8TF20 other isoform, or with tags, fused parts or gaps): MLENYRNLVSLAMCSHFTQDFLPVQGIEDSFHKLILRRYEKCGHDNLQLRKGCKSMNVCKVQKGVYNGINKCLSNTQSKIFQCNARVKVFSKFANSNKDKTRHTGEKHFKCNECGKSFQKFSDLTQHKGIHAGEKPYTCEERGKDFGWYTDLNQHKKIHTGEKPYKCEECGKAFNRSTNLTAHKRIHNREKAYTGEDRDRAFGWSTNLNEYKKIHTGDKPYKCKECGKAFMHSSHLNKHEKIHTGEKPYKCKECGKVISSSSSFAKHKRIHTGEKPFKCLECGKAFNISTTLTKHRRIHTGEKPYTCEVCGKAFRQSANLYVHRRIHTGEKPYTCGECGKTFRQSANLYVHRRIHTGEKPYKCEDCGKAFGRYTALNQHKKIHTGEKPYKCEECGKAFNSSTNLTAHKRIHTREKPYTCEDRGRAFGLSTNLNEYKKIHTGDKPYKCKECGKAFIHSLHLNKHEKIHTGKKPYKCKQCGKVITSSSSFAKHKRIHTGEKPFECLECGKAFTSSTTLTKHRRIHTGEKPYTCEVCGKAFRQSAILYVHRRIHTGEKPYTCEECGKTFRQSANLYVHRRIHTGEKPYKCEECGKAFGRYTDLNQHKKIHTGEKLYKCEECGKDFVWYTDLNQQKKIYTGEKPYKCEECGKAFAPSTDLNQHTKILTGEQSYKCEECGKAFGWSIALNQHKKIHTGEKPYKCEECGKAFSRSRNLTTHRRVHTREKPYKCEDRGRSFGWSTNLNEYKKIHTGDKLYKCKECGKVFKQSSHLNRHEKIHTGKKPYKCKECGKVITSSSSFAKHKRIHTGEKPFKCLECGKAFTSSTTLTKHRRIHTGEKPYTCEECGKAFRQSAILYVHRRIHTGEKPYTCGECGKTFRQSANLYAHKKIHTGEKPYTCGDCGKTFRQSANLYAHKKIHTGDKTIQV
# How it was run: (§1)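 In HEPES/KCl low-stringency buffer with Tween20, a bead-immobilised tagged transcription factor (full-length or DNA-binding-domain fragment, from HEK293 lysate or cell-free extract) was incubated with a randomized 40-base DNA library for 1 h at room temperature. DNA retained after washing was heat-eluted, amplified by PCR over successive cycles and Illumina-sequenced, giving ~3 million 60 bp reads per sample. The reported binding signal, a relative k-mer count in those selected reads, rises with tighter binding.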
# ZNF721 DBD1 = ZNF721 DBD1 (Homo sapiens, UniProt Q8TF20-2 29-461)
# ZNF721 DBD1, sequence (Q8TF20 17-449): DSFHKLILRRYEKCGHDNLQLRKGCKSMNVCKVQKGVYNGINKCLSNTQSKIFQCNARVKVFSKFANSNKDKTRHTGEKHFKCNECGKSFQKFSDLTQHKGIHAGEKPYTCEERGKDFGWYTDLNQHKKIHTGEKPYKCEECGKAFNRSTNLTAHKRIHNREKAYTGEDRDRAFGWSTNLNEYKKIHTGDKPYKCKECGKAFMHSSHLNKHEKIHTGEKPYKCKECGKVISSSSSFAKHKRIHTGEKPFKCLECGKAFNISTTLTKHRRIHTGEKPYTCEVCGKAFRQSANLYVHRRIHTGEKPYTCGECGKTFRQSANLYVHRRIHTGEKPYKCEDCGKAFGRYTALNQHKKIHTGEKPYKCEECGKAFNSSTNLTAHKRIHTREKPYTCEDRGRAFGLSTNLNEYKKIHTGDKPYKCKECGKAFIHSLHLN
# How it was run: as §1
# ZNF721 DBD2 = ZNF721 DBD2 (Homo sapiens, UniProt Q8TF20-2 395-923)
# ZNF721 DBD2, sequence (Q8TF20 383-911): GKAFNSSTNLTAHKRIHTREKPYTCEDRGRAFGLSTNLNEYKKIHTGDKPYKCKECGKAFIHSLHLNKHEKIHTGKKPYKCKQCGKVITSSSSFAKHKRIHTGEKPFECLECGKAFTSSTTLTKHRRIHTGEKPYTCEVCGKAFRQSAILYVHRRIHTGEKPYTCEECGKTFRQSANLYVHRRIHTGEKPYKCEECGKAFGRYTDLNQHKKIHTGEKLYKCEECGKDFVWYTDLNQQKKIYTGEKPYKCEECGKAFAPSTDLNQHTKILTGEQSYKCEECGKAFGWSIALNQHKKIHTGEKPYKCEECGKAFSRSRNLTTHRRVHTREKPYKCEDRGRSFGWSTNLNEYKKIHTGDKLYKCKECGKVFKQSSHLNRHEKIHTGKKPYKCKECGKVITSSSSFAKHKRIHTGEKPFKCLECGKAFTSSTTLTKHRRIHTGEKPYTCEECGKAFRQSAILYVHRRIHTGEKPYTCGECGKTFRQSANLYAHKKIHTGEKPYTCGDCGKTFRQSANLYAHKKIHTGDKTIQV
# How it was run: as §1
Sequence,binding signal (ZNF721 full-length),binding signal (ZNF721 DBD1),binding signal (ZNF721 DBD2)
CCACCGCCCA,0.131 relative 10-mer count,0.00477 relative 10-mer count,0.00575 relative 10-mer count
CACTTCATAC,0.747 relative 10-mer count,1 relative 10-mer count,0.00144 relative 10-mer count
ACCACCCACC,0.242 relative 10-mer count,0.00945 relative 10-mer count,0.00875 relative 10-mer count
CACCACCCGC,0.111 relative 10-mer count,0.00454 relative 10-mer count,0.00527 relative 10-mer count
CCAGCCCACC,0.12 relative 10-mer count,0.00353 relative 10-mer count,0.00336 relative 10-mer count
GCCCCCTCCC,0.134 relative 10-mer count,0.00633 relative 10-mer count,0.00384 relative 10-mer count
CCCACCCCGA,0.132 relative 10-mer count,0.00404 relative 10-mer count,0.00192 relative 10-mer count
AAAAAGCTGC,0.229 relative 10-mer count,0.0954 relative 10-mer count,0.00372 relative 10-mer count
CCATCCACCC,0.109 relative 10-mer count,0.00578 relative 10-mer count,0.00467 relative 10-mer count
CTCCCCCCTC,0.108 relative 10-mer count,0.00605 relative 10-mer count,0.00336 relative 10-mer count
CCATCCCCAC,0.116 relative 10-mer count,0.00537 relative 10-mer count,0.00372 relative 10-mer count
AAACAGCATG,0.284 relative 10-mer count,0.00101 relative 10-mer count,0.345 relative 10-mer count
ACGCCCCACC,0.11 relative 10-mer count,0.00271 relative 10-mer count,0.00431 relative 10-mer count
CCAAAAAACA,0.16 relative 10-mer count,0.00174 relative 10-mer count,0.185 relative 10-mer count
AAAAAAAAAC,0.134 relative 10-mer count,0.00229 relative 10-mer count,0.0808 relative 10-mer count
CACCCCCCCG,0.131 relative 10-mer count,0.00252 relative 10-mer count,0.003 relative 10-mer count
CACACCACCC,0.142 relative 10-mer count,0.00573 relative 10-mer count,0.00527 relative 10-mer count
AACCACCCCC,0.106 relative 10-mer count,0.00303 relative 10-mer count,0.00276 relative 10-mer count
CCGCCACCCC,0.307 relative 10-mer count,0.0102 relative 10-mer count,0.0018 relative 10-mer count
GCTTTTTTTA,0.176 relative 10-mer count,0.0317 relative 10-mer count,0.0453 relative 10-mer count

Sequence,binding signal (ZNF721 full-length),binding signal (ZNF721 DBD1),binding signal (ZNF721 DBD2)
CCTCCCCGCC,0.138 relative 10-mer count,0.00697 relative 10-mer count,0.00923 relative 10-mer count
CACCACCCAC,0.206 relative 10-mer count,0.0105 relative 10-mer count,0.0119 relative 10-mer count
ACCCCATCCC,0.102 relative 10-mer count,0.00367 relative 10-mer count,0.0024 relative 10-mer count
CGCACCACCC,0.108 relative 10-mer count,0.00381 relative 10-mer count,0.00695 relative 10-mer count
ACCGAAAAAA,0.104 relative 10-mer count,0.00949 relative 10-mer count,0.0485 relative 10-mer count
CCCCCACCAA,0.115 relative 10-mer count,0.00431 relative 10-mer count,0.00443 relative 10-mer count
CCCCTCGCCC,0.161 relative 10-mer count,0.00665 relative 10-mer count,0.00372 relative 10-mer count
CCCTCACCCC,0.193 relative 10-mer count,0.00862 relative 10-mer count,0.00276 relative 10-mer count
AGCCCACCCC,0.12 relative 10-mer count,0.00583 relative 10-mer count,0.0209 relative 10-mer count
CCCCGCCACC,0.266 relative 10-mer count,0.0105 relative 10-mer count,0.00336 relative 10-mer count
GCACCCCCAC,0.107 relative 10-mer count,0.00523 relative 10-mer count,0.0174 relative 10-mer count
AGCATACCCT,0.346 relative 10-mer count,0.0443 relative 10-mer count,0.416 relative 10-mer count
TCCCCCCCCA,0.116 relative 10-mer count,0.005 relative 10-mer count,0.00264 relative 10-mer count
CCCACCACAC,0.155 relative 10-mer count,0.00583 relative 10-mer count,0.00947 relative 10-mer count
GTATGAAGCA,0.171 relative 10-mer count,0.261 relative 10-mer count,0.00132 relative 10-mer count
CCGCCCCCCA,0.141 relative 10-mer count,0.0066 relative 10-mer count,0.00252 relative 10-mer count
AAAAAGCATC,0.123 relative 10-mer count,0.0262 relative 10-mer count,0.0225 relative 10-mer count
ACCGCCCCCC,0.135 relative 10-mer count,0.00642 relative 10-mer count,0.00132 relative 10-mer count
CCCCCCTCAC,0.103 relative 10-mer count,0.00482 relative 10-mer count,0.00443 relative 10-mer count
CACCCTCCAC,0.106 relative 10-mer count,0.0056 relative 10-mer count,0.00587 relative 10-mer count

Sequence,binding signal (ZNF721 full-length),binding signal (ZNF721 DBD1),binding signal (ZNF721 DBD2)
CAGCGTCTCC,0.299 relative 10-mer count,0.00174 relative 10-mer count,0.722 relative 10-mer count
CCCCCACCGC,0.192 relative 10-mer count,0.00936 relative 10-mer count,0.00479 relative 10-mer count
AGGGGGCGGG,0.128 relative 10-mer count,0.00463 relative 10-mer count,0.0012 relative 10-mer count
CCCCCACCAC,0.312 relative 10-mer count,0.0133 relative 10-mer count,0.00707 relative 10-mer count
CCCCCCCATC,0.115 relative 10-mer count,0.00358 relative 10-mer count,0.00324 relative 10-mer count
CCTCACCCCC,0.156 relative 10-mer count,0.00683 relative 10-mer count,0.0018 relative 10-mer count
CAAAAAGCAG,0.159 relative 10-mer count,0.00156 relative 10-mer count,0.172 relative 10-mer count
AAAGCAGGGT,0.272 relative 10-mer count,0.00115 relative 10-mer count,0.337 relative 10-mer count
AAAAAGCAGA,0.107 relative 10-mer count,0.00183 relative 10-mer count,0.0852 relative 10-mer count
CACCCCCCGC,0.132 relative 10-mer count,0.00537 relative 10-mer count,0.00635 relative 10-mer count
ACCCCTCCAC,0.11 relative 10-mer count,0.00472 relative 10-mer count,0.00419 relative 10-mer count
CCACCCCCAA,0.118 relative 10-mer count,0.00546 relative 10-mer count,0.00491 relative 10-mer count
GCCTCCCCCC,0.115 relative 10-mer count,0.00518 relative 10-mer count,0.00791 relative 10-mer count
GGTGGGGGGA,0.186 relative 10-mer count,0.00904 relative 10-mer count,0.00407 relative 10-mer count
AAAAGCAGTC,0.111 relative 10-mer count,0.00225 relative 10-mer count,0.105 relative 10-mer count
ACCCACCCCG,0.133 relative 10-mer count,0.00491 relative 10-mer count,0.00264 relative 10-mer count
CCCTTCCCCC,0.141 relative 10-mer count,0.00633 relative 10-mer count,0.003 relative 10-mer count
GCCACCCCCA,0.107 relative 10-mer count,0.00326 relative 10-mer count,0.00216 relative 10-mer count
AAAGAAGCTA,0.132 relative 10-mer count,0.109 relative 10-mer count,0.00132 relative 10-mer count
CCCCCACCCC,0.44 relative 10-mer count,0.0205 relative 10-mer count,0.00276 relative 10-mer count
